# Reference: PubChem BioAssay (NCATS)
# “And” between values parts separate entries of the source, which are not always exact repeats. Equal values may be shown once. A number with no mark means an inactive call. Results filed as inconclusive are left out. Entries that show only a call come without a potency. The source made the active and inactive calls. Unless noted, no rule for the calls is given here.
# System: not listed separately
# Assay: qHTS assay for cell viability of the p53RE-bla HCT-116 cell line (AID 743292; active = well fitted cell-killing curve with a large enough effect; also: nearly all actives have a fitted effect of over 55% in size)
# Settings: p53RE-bla HCT-116 viability, ATP luminescence, 16 h; series mostly up to 95 µM
# Outline: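 ATP-based luminescent viability (CellTiter-Glo, 30 min RT) after 16 h compound treatment at 37 C of p53RE-bla HCT-116 cells, seeded at 4,000 cells/well and rested 5 h before dosing.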
row,SMILES,Potency
1,CCCN(CCC)C(=O)SCC,inactive
2,COc1ccc2nc(N)sc2c1,inactive
3,ClCCCl,inactive
4,CCC(O)OC(O)CC (stereo not given),inactive
5,C=Cc1ccccc1Cl,inactive
6,c1ccc2c(c1)c1cccc3ccc4cccc2c4c31,inactive
7,Cc1cccc([N+](=O)[O-])c1C,inactive
8,CCCCCCCCO,inactive
9,CC(C)=CCCC(C)CCO (stereo not given),inactive
10,O=[N+]([O-])c1cccc(Cl)c1Cl,inactive
11,CCO[Si](CCCN)(OCC)OCC,inactive
12,Clc1cc(Cl)c(Cl)cc1Cl,inactive
13,CCO,inactive
14,C=CC(=O)OCCOCCOCCOCCOC(=O)C=C,inactive
15,Clc1cc(Cl)c(Cl)c(Cl)c1Cl,inactive
16,CCCCC(CC)CN (stereo not given),inactive
17,O=NO,inactive
18,c1ccc2c(c1)[nH]c1ccccc12,inactive
19,OCCNCCO,inactive
20,Nc1ccc(Cl)cc1Cl,inactive
21,CCC(C)c1ccccc1O (stereo not given),inactive
22,CC1=CC(C)(C)Nc2ccccc21,inactive
23,CN(C)C=O,inactive
24,Cc1ccc(N)c([N+](=O)[O-])c1,inactive
25,CCCCOCCO,inactive
26,CC(=O)OC/C=C(\C)CCC=C(C)C,inactive

# Target: Nuclear receptor subfamily 1 group I member 2 (Rattus norvegicus) (UniProt Q9R1A7)
# Sequence (Q9R1A7 whole entry, looked up): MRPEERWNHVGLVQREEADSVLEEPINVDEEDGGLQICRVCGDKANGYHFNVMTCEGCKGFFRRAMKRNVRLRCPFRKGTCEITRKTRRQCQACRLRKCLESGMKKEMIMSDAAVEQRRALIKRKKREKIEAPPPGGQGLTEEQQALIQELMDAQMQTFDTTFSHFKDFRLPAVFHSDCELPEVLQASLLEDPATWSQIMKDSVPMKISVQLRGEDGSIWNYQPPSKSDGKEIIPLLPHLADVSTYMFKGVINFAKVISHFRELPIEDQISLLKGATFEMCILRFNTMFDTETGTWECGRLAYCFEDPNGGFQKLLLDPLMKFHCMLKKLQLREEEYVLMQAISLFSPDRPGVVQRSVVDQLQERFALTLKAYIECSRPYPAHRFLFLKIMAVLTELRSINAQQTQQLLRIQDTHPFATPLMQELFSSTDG
# Assay: qHTS assay for small molecule activators of the rat pregnane X receptor (rPXR) signaling pathway (AID 651751)
# Settings: rPXR reporter cells, luciferase (One-Glo), 24 h
row,SMILES,max response
1,CCCN(CCC)C(=O)SCC,5.19% and 0.741%
2,ClCCCl,1.44% and 0.0885% and 1.57%
3,CCC(O)OC(O)CC (stereo not given),-0.225% [middle of 4 runs]
4,C=Cc1ccccc1Cl,1.05%
5,c1ccc2c(c1)c1cccc3ccc4cccc2c4c31,4.91% and -2.4%
6,Cc1cccc([N+](=O)[O-])c1C,1.82% and -0.351%
7,CCCCCCCCO,-3.47% and -2.32% and 2.37%
8,CC(C)=CCCC(C)CCO (stereo not given),-5.01% and 0.846%
9,O=[N+]([O-])c1cccc(Cl)c1Cl,-1.89% and -3.78%
10,CCO[Si](CCCN)(OCC)OCC,-3.96% and 0.794%
11,Clc1cc(Cl)c(Cl)cc1Cl,1.48% and 5.88%
12,CCO,0.289%
13,Clc1cc(Cl)c(Cl)c(Cl)c1Cl,0.274% and 3.7%
14,CCCCC(CC)CN (stereo not given),1.98% and 0.48%
15,O=NO,3.2% and 1.29%
16,c1ccc2c(c1)[nH]c1ccccc12,-0.192% and 1.32%
17,Nc1ccc(Cl)cc1Cl,2.63% and 1.63%
18,CCC(C)c1ccccc1O (stereo not given),11.2% and -2.55% and 1.18%
19,CN(C)C=O,4.41% and 5.29% and 1.77%
20,Cc1ccc(N)c([N+](=O)[O-])c1,-2.15% and -2.21%
21,CC(=O)OC/C=C(\C)CCC=C(C)C,1.82% and -1.93%

# System: not listed separately
# Assay: qHTS assay for small molecule activators of the human pregnane X receptor (PXR) signaling pathway (AID 720659)
# Settings: DPX-2 HepG2 CYP3A4-luciferase, 24 h; series mostly up to 92.3 µM
row,SMILES,outcome
1,CCCN(CCC)C(=O)SCC,inactive
2,ClCCCl,inactive
3,CCC(O)OC(O)CC (stereo not given),inactive
4,C=Cc1ccccc1Cl,inactive
5,c1ccc2c(c1)c1cccc3ccc4cccc2c4c31,inactive
6,Cc1cccc([N+](=O)[O-])c1C,inactive
7,CCCCCCCCO,inactive
8,CC(C)=CCCC(C)CCO (stereo not given),inactive
9,O=[N+]([O-])c1cccc(Cl)c1Cl,inactive
10,CCO[Si](CCCN)(OCC)OCC,inactive
11,Clc1cc(Cl)c(Cl)cc1Cl,inactive
12,CCO,inactive
13,C=CC(=O)OCCOCCOCCOCCOC(=O)C=C,inactive
14,Clc1cc(Cl)c(Cl)c(Cl)c1Cl,inactive
15,CCCCC(CC)CN (stereo not given),inactive
16,O=NO,inactive
17,c1ccc2c(c1)[nH]c1ccccc12,inactive
18,OCCNCCO,inactive
19,Nc1ccc(Cl)cc1Cl,inactive
20,CCC(C)c1ccccc1O (stereo not given),inactive
21,CN(C)C=O,inactive
22,CCCCOCCO,inactive
23,CC(=O)OC/C=C(\C)CCC=C(C)C,inactive
